The results in this text go back to PubChem BioAssay AID1259423 (Fisher Drug Discovery Resource Center, 2018).

The structures appear in SMILES notation. Values joined by “and” are separate entries in the source; they are usually repeats but may differ in a detail not shown here. Equal entries are not always repeated. In all, about 270,000 compounds went through this assay and about 410 (0.15%) were called active. Rule as the data show it: active = activation above about 40%; inactive = the rest, inconclusive results apart. This excerpt belongs to a sample that is enriched for actives. The source holds several records for some structures; these can differ, active in one and inactive in another.

The assay relates to Aedes aegypti neuropeptide Y-like receptor 7 (NPYLR7). Kind of assay: agonists of mosquito NPYLR7 receptor, primary screen, cell-based, Aedes aegypti, calcium fluorescence, mosquito biting behavior (AID 1259423).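 Also: 0% = vehicle and 100% = reference agonist at the receptor.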 Conditions: HEK293T NPYLR7/Galpha15, GCaMP6s calcium fluorescence, at 10 µM, stronger effect = higher value.
[1] abbreviates: measured here: Max-Min RFU normalised activation.

With `COc1cccc(/C=C2\Oc3c(ccc4c3CN(Cc3ccncc3)CO4)C2=O)c1`, the activation was 66.8% (active). Further, the activation under setting [1] came to 55.3%.
The matching figures for `N#CC1C(=N)SC(=N)C(C#N)C1c1cccc(O)c1` (configuration not stated): 51% (active) and 53%.
The matching figures for `Cc1ccc(CCC(=O)N2CCOC3(CNCCOC3)C2)cc1C` (configuration not stated): 5.94% (inactive) and 6.1%.
The matching figures for `COc1ccc(OC)c(S(=O)(=O)N2CCCC(c3nc4ccccc4s3)C2)c1` (configuration not stated): -8.36% (inactive) and -7.77%.
As for `COc1ccc(C(=O)NCCn2ncc3c(=O)n(Cc4cccc(C)c4)cnc32)cc1`, the activation is -1.65% (inactive). The activation under setting [1] was -7.02%.
On to `C/C=C\COC1CCCN(C(=O)COc2ccc(Cl)cc2)C1` (configuration not stated), for which the activation is -4.16% (inactive). For the same molecule, under setting [1], the activation is -5.2%.
Take `CCCCCCC(=O)Nc1c(-c2ccc(OC)c(OC)c2)nc2cc(C)ccn12`: the activation is -2.82% (inactive). The activation under setting [1] was 4.02%.
The like results for `CCOc1cc(/C=C(\C#N)c2nc3ncc(Br)cc3[nH]2)ccc1O` were, in that order, 90.2% (active) and 69.1%.
The like results for `Cc1c(F)cccc1C(=O)N1CCOC(c2ccccc2)C1` (configuration not stated) were, in that order, 0.877% (inactive) and -1.3%.
With `COc1ccc(C=C2SC(=S)NC2=O)cc1OC`, the activation was 1.47% (inactive). Besides, the activation under setting [1] is 3.32%.
The like results for `CC(=O)Oc1ccc(Cn2c(C)c(C(=O)NCc3ccc(C(C)C)cc3)sc2=O)cc1` were, in that order, -6.93% (inactive) and -8.16%.
The like results for `O=C1Nc2ccccc2C1=NN=C(C(=O)c1ccccc1)c1ccccc1` were, in that order, 11.7% (inactive) and 10.9%.
The like results for `CCC1CCCCN1C(=O)CSc1c(C)[nH]c2ccccc12` (configuration not stated) were, in that order, -1.59% (inactive) and -2.64%.
On to `COc1ccc(NC(=O)C(C)SCc2cccc(C(F)(F)F)c2)cc1` (configuration not stated), for which the activation is -0.635% (inactive). Moreover, the activation under setting [1] is -2.01%.
The matching figures for `COc1cc(OC)cc(C(NC(=O)Cn2ccccc2=O)c2nccn2C)c1` (configuration not stated): 5.09% (inactive) and 2.46%.
The matching figures for `Cc1c(CN2CCn3cncc3C2)c(=O)n(-c2ccccc2)n1C`: 20.8% (inactive) and 15.6%.
The like results for `COc1ccc(CN(Cc2nc(C(=O)O)co2)C(C)c2ccccc2)c(OC)c1` (configuration not stated) were, in that order, 10.6% (inactive) and 6.62%.
On to `CC(C)c1ccc(C2CC(c3ccccc3)=Nc3ncnn32)cc1` (configuration not stated), for which the activation was 4.24% (inactive). Besides, the activation under setting [1] came to 2.65%.
The matching figures for `COCCNC(=S)N(CCC#N)CCN(CCC#N)C(=S)NCCOC`: -2.49% (inactive) and -3.45%.
The like results for `N#CCc1nc2ncc(Br)cc2[nH]1` were, in that order, -4.5% (inactive) and -5.31%.
The matching figures for `CCN(CC)C(=O)C1(C)CCN1C(=O)Cc1ccc(-c2ccccc2)cc1` (configuration not stated): 4.71% (inactive) and 3.32%.
On to `O=C(O)C1CC2CCCC(C1)C2=O` (configuration not stated), for which the activation is 2.14% (inactive). Moreover, the activation under setting [1] was 1.09%.
As for `CC(=O)N1CCN(C(=O)COc2c(C)cc(Br)cc2Cl)CC1`, the activation is 2.73% (inactive). The activation under setting [1] was 1.6%.
The matching figures for `CN(Cc1ncc[nH]1)C1CCN(c2ccc3c(c2)OCO3)CC1`: -10.3% (inactive) and -10.5%.
On to `Cc1cc(C)cc(C(O)C(F)(F)F)c1` (configuration not stated), for which the activation was 4.04% (inactive) and 3.71% (inactive). In addition, under setting [1], the activation is 3.27% and 11.4%.
For `Cc1csc(=Nc2ccccc2)n1C1CCCC1`, the activation is 1.06% (inactive). For the same molecule, under setting [1], the activation was 7.29%.
As to `CCCC(C(=O)OCCN(CC)CC)(c1ccccc1)c1ccccc1`, the activation was 3.25% (inactive) and -1.52% (inactive) and 68.5% (active). Moreover, the activation under setting [1] was -42.8% and -5.9% and 58.4%.
`CSc1[s+]sc2c1-c1ccc(C)cc1NC2(C)C`: the activation is -1.46% (inactive). The activation under setting [1] was 5.63%.
Regarding `Cc1ccn(-c2ccc(NC3CC4CCC3O4)nn2)n1` (configuration not stated), the activation was 7.09% (inactive). Moreover, the activation under setting [1] is 3.85%.
The matching figures for `COc1c(C=NNC(=O)c2cc(Br)ccc2O)sc2ccccc12`: -6.22% (inactive) and -11.5%.
The matching figures for `O=C1CCCCCCCCCOCCCCCO1`: 1.79% (inactive) and 0.962%.
The matching figures for `CCOc1ccc(N2CC(NC(=O)Nc3ncccc3C)CC2=O)cc1` (configuration not stated): 2.56% (inactive) and -0.89%.
As for `N#Cc1cc2cc(Cl)cc(Cl)c2oc1=O`, the activation was 189% (active). Besides, the activation under setting [1] stood at 162%.
The like results for `CCC(=O)Nc1cccc(OCC(=O)N2CCCC2c2nonc2C)c1` (configuration not stated) were, in that order, -16.1% (inactive) and -16.7%.
Consider `CCOC(=O)C(C)Sc1ccc(NC(=O)C(C)C)nn1` (configuration not stated), for which the activation is 0.376% (inactive). Further, under setting [1], the activation was -0.597%.
The matching figures for `CC(C)(Oc1ccc(Cl)cc1)C(=O)Nn1cnc2c(cnn2-c2ccccc2)c1=O`: 2.94% (inactive) and -1.1%.
The matching figures for `C(=C\c1nn2c(CN3CCCCC3)nnc2s1)/c1ccccc1`: 1.3% (inactive) and 0.534%.
The like results for `Cc1c(C(=O)N2CCCCC2CCc2ccc(O)cc2)oc2c(F)cccc12` (configuration not stated) were, in that order, -1.59% (inactive) and -5.83%.
With `COc1ccc(Cl)c2sc(N(CCN(C)C)C(=O)c3cc(C)n(C)n3)nc12`, the activation was 1.87% (inactive). Also, the activation under setting [1] came out at 0.849%.
The matching figures for `Cc1ccc(CNc2oc(-c3ccc(S(=O)(=O)N(C)Cc4ccccc4)cc3)nc2C#N)cc1`: -0.355% (inactive) and 4.09%.
The like results for `CCc1cccc2sc(N(Cc3ccccn3)C(=O)c3cccc(S(=O)(=O)CC)c3)nc12` were, in that order, 1.88% (inactive) and -3.52%.
